Laboratory results from PubChem BioAssay (Tox21).
Inconclusive results are not listed. Active and inactive are the calls of the source. Calls come from the whole dose curve; as a rule, active = well fitted curve in the direction sought with a large enough effect in the repeat runs; inconclusive = weak or mixed curves; inactive = no such curve, though single readings can be large; an effect the other way counts as inactive or inconclusive.

How the values were obtained:
[1] = A CellTox Green Cytotoxicity Assay to monitor cytotoxicity in HEK293 cells - 32 hour (AID 1224881); note: nearly all actives have a fitted effect of over 40% in size
Method in brief: (§1)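 Fluorescence intensity, read at 0, 8, 16, 24, 32 and 40 h of compound treatment, reflected dye binding to DNA of dead HEK293 cells; compounds (23 nL, DMSO) were added 5 h after plating cells with reagent.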

[2] = A CellTox Green Cytotoxicity Assay to monitor cytotoxicity in HepG2 cells - 0 hour (AID 1224882); note: nearly all actives have a fitted effect of over 35% in size
Method in brief: (§2)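 Using 1536-well format, dye-containing HepG2 suspension was seeded, allowed 5 h at 37 C/5% CO2, dosed by pintool with compounds, positive and negative controls, and imaged for fluorescence across 40 h.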

[3] = A CellTox Green Cytotoxicity Assay to monitor cytotoxicity in HepG2 cells - 32 hour (AID 1224883); note: nearly all actives have a fitted effect of over 50% in size; note: potency is the fitted concentration of half-maximal effect
Method in brief: as §2

[4] = A CellTox Green Cytotoxicity Assay to monitor cytotoxicity in HEK293 cells - 8 hour (AID 1224884); note: nearly all actives have a fitted effect of over 35% in size; note: potency is the fitted concentration of half-maximal effect
Method in brief: as §1

[5] = qHTS RealTime-Glo MT Cell Viability Assay in HepG2 cells - 16 hour (AID 1224885); note: nearly all actives have a fitted effect of over 50% in size
Method in brief: (§3)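 Tox21 10K library screened in qHTS format on HepG2 cells carrying RealTime-Glo reagents. Compounds were added after a 5 h preincubation, and the luminescent signal from continuous culture was measured repeatedly during 40 h treatment.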

[6] = qHTS RealTime-Glo MT Cell Viability Assay in HEK293 cells - 24 hour (AID 1224886); note: nearly all actives have a fitted effect of over 50% in size; note: potency is the fitted concentration of half-maximal effect; for activity change, negative = cytotoxicity: top concentration of the series differs between compounds
Method in brief: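 Luminescence generated by NanoLuc from substrate produced by living HEK293 cells served as the viability signal. Each value reflects the reading at its stated time point during continuous 40 h compound exposure at 37 C.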

[7] = qHTS RealTime-Glo MT Cell Viability Assay in HEK293 cells - 8 hour (AID 1224887); note: nearly all actives have a fitted effect of over 50% in size; note: potency is the fitted concentration of half-maximal effect; for activity change, negative = cytotoxicity: top concentration of the series differs between compounds
Method in brief: (§4)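 Viable HEK293 cells reduce a cell-permeant prosubstrate; the product diffuses out and is consumed by NanoLuc in the medium to give light. Compounds went in after a 5 h incubation and plates were read over the treatment course.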

[8] = A CellTox Green Cytotoxicity Assay to monitor cytotoxicity in HEK293 cells - 16 hour (AID 1224888); note: nearly all actives have a fitted effect of over 35% in size; note: potency is the fitted concentration of half-maximal effect
Method in brief: as §1

[9] = qHTS RealTime-Glo MT Cell Viability Assay in HepG2 cells - 0 hour (AID 1224889); note: nearly all actives have a fitted effect of over 50% in size; note: potency is the fitted concentration of half-maximal effect
Method in brief: as §3

[10] = qHTS RealTime-Glo MT Cell Viability Assay in HEK293 cells - 0 hour (AID 1224880); note: top concentration of the series differs between compounds; nearly all actives have a fitted effect of over 45% in size
Method in brief: as §4
% is set by controls: 0 for no effect and ±100 for the full control effect.

N#CC1(O)CCCCC1
inactive: Potency [1] | Potency [2] | Potency [3] | Potency [4] | outcome [5] | Potency [6] | Potency [7] | Potency [8] | Potency [9]

Cc1ccc(N)cc1[N+](=O)[O-]
inactive: outcome [10] | Potency [2] | Potency [4] | outcome [5] | Potency [6] | Potency [8]

CN(C)CCn1nnnc1SCC1=C(C(=O)O)N2C(=O)[C@@H](NC(=O)Cc3csc(N)n3)[C@H]2SC1
inactive: outcome [10] | Potency [2] | Potency [3] | Potency [4] | outcome [5] | Potency [6] | Potency [8]

Fc1ccccc1-c1ccccc1
inactive: outcome [10] | Potency [2] | Potency [4] | outcome [5] | Potency [6] | Potency [7] | Potency [8] | Potency [9]

[O-][N+](=Nc1ccccc1)c1ccccc1
inactive: outcome [10] | Potency [2] | Potency [4] | outcome [5] | Potency [6] | Potency [7] | Potency [8] | Potency [9]

NC(=O)c1ncn([C@@H]2O[C@H](CO)[C@@H](O)[C@H]2O)c1O
inactive: outcome [10] | outcome [5] | Potency [6] | Potency [7]
active: Potency [4] 23.9 µM | Potency [8] 19 µM

C#CC(C)(O)CC(C)C (stereo not given)
inactive: Potency [1] | Potency [2] | Potency [3] | Potency [4] | outcome [5] | Potency [6] | Potency [7] | Potency [8] | Potency [9]

COC(=O)c1ccc(C(=O)OC)c(C(=O)OC)c1
inactive: outcome [10] | Potency [2] | Potency [4] | outcome [5] | Potency [6] | Potency [7] | Potency [8] | Potency [9]

NC(=O)Nc1nc2ccccc2[nH]1
inactive: outcome [10] | Potency [3] | Potency [4] | outcome [5] | Potency [6] | Potency [7] | Potency [9]

Nc1[nH]c(=O)ncc1F
inactive: outcome [10] | Potency [2] | Potency [3] | Potency [4] | outcome [5] | Potency [6] | Potency [7] | Potency [8] | Potency [9]

CCCCCN(CCCCC)C(=O)C(CCC(=O)O)NC(=O)c1ccc(Cl)c(Cl)c1 (stereo not given)
inactive: outcome [10] | Potency [2] | Potency [3] | Potency [4] | outcome [5] | Potency [6] | Potency [8] | Potency [9]

O=C1C(CCS(=O)c2ccccc2)C(=O)N(c2ccccc2)N1c1ccccc1 (stereo not given)
inactive: outcome [10] | Potency [3] | Potency [4] | outcome [5] | Potency [6] | Potency [7] | Potency [8]

Oc1cc(O)c2c(c1)O[C@H](c1ccc(O)c(O)c1)[C@H](O)C2
inactive: outcome [10] | Potency [2] | Potency [3] | Potency [4] | outcome [5] | Potency [6] | Potency [7] | Potency [8] | Potency [9]

CCCCCC[C@@H](CCC)C(=O)O
inactive: Potency [1] | Potency [2] | Potency [3] | Potency [4] | outcome [5] | Potency [6] | Potency [7] | Potency [8]

Cc1cc(C)cc(OCC2CNC(=O)O2)c1 (stereo not given)
inactive: Potency [1] | Potency [2] | Potency [3] | Potency [4] | outcome [5] | Potency [6] | Potency [7] | Potency [8] | Potency [9]

O=C(O)Cc1cc(I)c(Oc2cc(I)c(O)c(I)c2)c(I)c1
inactive: outcome [10] | Potency [2] | Potency [4] | outcome [5] | Potency [6] | Potency [7] | Potency [8] | Potency [9]

COC[C@H](c1ccc(C(F)(F)F)cc1)N1CCN(C2(C)CCN(C(=O)c3c(C)ncnc3C)CC2)C[C@H]1C
inactive: outcome [10] | Potency [2] | Potency [4] | outcome [5] | Potency [6] | Potency [7] | Potency [8] | Potency [9]

CN(C)C(=O)C(CCN1CCC(O)(c2ccc(Cl)cc2)CC1)(c1ccccc1)c1ccccc1
active: Potency [3] 19 µM | Potency [6] 9.52 µM | Potency [7] 12 µM
inactive: outcome [10] | Potency [4] | Potency [8] | Potency [9]

COCCOC(=O)CC#N
inactive: Potency [1] | Potency [2] | Potency [3] | Potency [4] | outcome [5] | Potency [6] | Potency [7] | Potency [8] | Potency [9]

C/C=C1\C(=O)C[C@H]2[C@@H]3CCC4=CC(=O)CC[C@]4(C)[C@H]3CC[C@]12C
inactive: Potency [2] | Potency [3] | Potency [4] | outcome [5] | Potency [8]
active: Potency [9] 7.61 µM

NS(=O)(=O)c1cc2c(cc1Cl)NC(CSCc1ccccc1)=NS2(=O)=O
inactive: Potency [2] | Potency [4] | outcome [5] | Potency [6] | Potency [7] | Potency [8] | Potency [9]

OCc1ccccn1
inactive: Potency [2] | Potency [3] | Potency [4] | outcome [5] | Potency [6] | Potency [7] | Potency [8] | Potency [9]

Cn1ccc2cc3c(cc21)CCN3C(=O)Nc1cccnc1
inactive: cytotoxicity increase [1] 1.72% [at 15.8 µM] | cytotoxicity [2] -1.51% [at 15.8 µM] | cytotoxicity increase [3] -9.84% [at 15.8 µM] | cytotoxicity increase [4] -5.84% [at 15.8 µM] | activity change, negative = cytotoxic [5] -4.07% [at 15.8 µM] | activity change, negative = cytotoxicity [6] -8.85% [at 15.8 µM] | activity change, negative = cytotoxicity [7] -3.76% [at 15.8 µM] | activity change [8] -2.95% [at 15.8 µM, active compounds read high] | activity change, negative = cytotoxicity [9] -0.377% [at 15.8 µM]

CCCc1ccc(N)cc1
inactive: Potency [2] | Potency [3] | Potency [4] | outcome [5] | Potency [6] | Potency [8] | Potency [9]

CCCCc1ccc2cccc(S(=O)(=O)O)c2c1
inactive: Potency [1] | Potency [2] | Potency [4] | outcome [5] | Potency [6] | Potency [7] | Potency [8] | Potency [9]

c1ccc(CCCc2ccccn2)cc1
inactive: Potency [2] | Potency [3] | Potency [4] | outcome [5] | Potency [6] | Potency [8] | Potency [9]

CCN(CC)C(=O)c1ccc(O)c(OC)c1
inactive: Potency [1] | Potency [3] | Potency [4] | outcome [5] | Potency [6] | Potency [7] | Potency [8] | Potency [9]
